Test results taken from PubChem BioAssay (Tox21).
Results filed as inconclusive are left out. The source made the active and inactive calls. Calls follow the shape of the dose curve; as a rule, active = well fitted curve in the direction sought with a large enough effect in the repeat runs; inconclusive = weak or mixed curves; inactive = no such curve, though single readings can be large; an effect the other way counts as inactive or inconclusive.

Experiments:
[1] = qHTS RealTime-Glo MT Cell Viability Assay in HEK293 cells - 16 hour (AID 1224872); also: top concentration of the series differs between compounds; nearly all actives have a fitted effect of over 50% in size
Procedure, shortened: (§1)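 Quantitative high-throughput screen of the Tox21 10K library in HEK293: cells and RealTime-Glo reagents plated together, compound added at 5 h, luminescence monitored through 40 h at 37 C.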

[2] = qHTS RealTime-Glo MT Cell Viability Assay in HepG2 cells - 8 hour (AID 1224873); also: nearly all actives have a fitted effect of over 55% in size
Procedure, shortened: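 HepG2 cells (600/well) mixed with RealTime-Glo MT reagent, settled 5 h at 37 C/5% CO2 before compound addition. Nonlytic NanoLuc luminescence from viable-cell prosubstrate reduction read repeatedly during 40 h treatment at 37 C.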

[3] = qHTS RealTime-Glo MT Cell Viability Assay in HEK293 cells - 40 hour (AID 1224874); conditions: RealTime-Glo luminescence; max response: stronger effect = lower value; also: nearly all actives have a fitted effect of over 50% in size
Procedure, shortened: (§2)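 Viable HEK293 cells reduce a cell-permeant prosubstrate; the product diffuses out and is consumed by NanoLuc in the medium to give light. Compounds went in after a 5 h incubation and plates were read over the treatment course.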

[4] = A CellTox Green Cytotoxicity Assay to monitor cytotoxicity in HEK293 cells - 24 hour (AID 1224875); also: series mostly up to about 77 µM; nearly all actives have a fitted effect of over 45% in size
Procedure, shortened: (§3)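 Fluorescence intensity, read at 0, 8, 16, 24, 32 and 40 h of compound treatment, reflected dye binding to DNA of dead HEK293 cells; compounds (23 nL, DMSO) were added 5 h after plating cells with reagent.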

[5] = A CellTox Green Cytotoxicity Assay to monitor cytotoxicity in HepG2 cells - 16 hour (AID 1224876); also: nearly all actives have a fitted effect of over 45% in size
Procedure, shortened: (§4)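 Using 1536-well format, dye-containing HepG2 suspension was seeded, allowed 5 h at 37 C/5% CO2, dosed by pintool with compounds, positive and negative controls, and imaged for fluorescence across 40 h.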

[6] = qHTS RealTime-Glo MT Cell Viability Assay in HepG2 cells - 32 hour (AID 1224877); also: nearly all actives have a fitted effect of over 55% in size
Procedure, shortened: (§5)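 Compound treatment began 5 h after plating HepG2 cells (600/well) with NanoLuc luciferase and prosubstrate. Plates stayed at 37 C for 40 h; luminescence was captured at six time points, 0 h through 40 h.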

[7] = A CellTox Green Cytotoxicity Assay to monitor cytotoxicity in HepG2 cells - 24 hour (AID 1224878); also: nearly all actives have a fitted effect of over 45% in size
Procedure, shortened: as §4

[8] = A CellTox Green Cytotoxicity Assay to monitor cytotoxicity in HepG2 cells - 40 hour (AID 1224879); also: nearly all actives have a fitted effect of over 40% in size
Procedure, shortened: as §4

[9] = qHTS RealTime-Glo MT Cell Viability Assay in HEK293 cells - 0 hour (AID 1224880); also: top concentration of the series differs between compounds; nearly all actives have a fitted effect of over 45% in size
Procedure, shortened: as §2

[10] = A CellTox Green Cytotoxicity Assay to monitor cytotoxicity in HEK293 cells - 32 hour (AID 1224881); also: nearly all actives have a fitted effect of over 40% in size
Procedure, shortened: as §3

[11] = A CellTox Green Cytotoxicity Assay to monitor cytotoxicity in HepG2 cells - 0 hour (AID 1224882); also: nearly all actives have a fitted effect of over 35% in size
Procedure, shortened: as §4

[12] = A CellTox Green Cytotoxicity Assay to monitor cytotoxicity in HepG2 cells - 32 hour (AID 1224883); also: nearly all actives have a fitted effect of over 50% in size
Procedure, shortened: as §4

[13] = A CellTox Green Cytotoxicity Assay to monitor cytotoxicity in HEK293 cells - 8 hour (AID 1224884); also: nearly all actives have a fitted effect of over 35% in size
Procedure, shortened: as §3

[14] = qHTS RealTime-Glo MT Cell Viability Assay in HepG2 cells - 16 hour (AID 1224885); also: nearly all actives have a fitted effect of over 50% in size
Procedure, shortened: as §5

[15] = qHTS RealTime-Glo MT Cell Viability Assay in HEK293 cells - 24 hour (AID 1224886)
Procedure, shortened: as §1

[16] = qHTS RealTime-Glo MT Cell Viability Assay in HEK293 cells - 8 hour (AID 1224887)
Procedure, shortened: as §2

[17] = A CellTox Green Cytotoxicity Assay to monitor cytotoxicity in HEK293 cells - 16 hour (AID 1224888); also: nearly all actives have a fitted effect of over 35% in size
Procedure, shortened: as §3

[18] = qHTS RealTime-Glo MT Cell Viability Assay in HepG2 cells - 0 hour (AID 1224889); also: nearly all actives have a fitted effect of over 50% in size
Procedure, shortened: as §5

[19] = A CellTox Green Cytotoxicity Assay to monitor cytotoxicity in HepG2 cells - 8 hour (AID 1224890); also: nearly all actives have a fitted effect of over 45% in size
Procedure, shortened: as §4

[20] = qHTS assay to identify small molecule antagonists of the estrogen receptor alpha (ER-alpha) signaling pathway using the BG1 cell line in the presence of 0.1 nM 17-beta-estradiol - cell viability counter screen (AID 1259241); also: nearly all actives have a fitted effect of over 40% in size
Procedure, shortened: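 Live-cell protease activity (CellTiter-Fluor fluorescence, 30 min) was read in the same wells after VM7Luc4E2 cells had been exposed to compounds with 0.1 nM 17beta-estradiol for 22 hr at 37C.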
% is scaled to controls: 0 for no effect and ±100 for the full control effect.

NO
inactive: Potency [1] | outcome [2] | max response [3] -12.7% | outcome [4] | outcome [5] | Potency [6] | outcome [7] | Potency [8] | Potency [9] | outcome [10] | Potency [11] | Potency [12] | outcome [13] | outcome [14] | Potency [15] | Potency [16] | outcome [17] | Potency [18] | outcome [19] | outcome [20]

C=C(C)C(=O)OCC(O)CO (configuration not stated)
inactive: Potency [1] | outcome [2] | max response [3] 2.31% | outcome [4] | outcome [5] | Potency [6] | outcome [7] | Potency [8] | Potency [9] | outcome [10] | Potency [11] | Potency [12] | outcome [13] | outcome [14] | Potency [15] | Potency [16] | outcome [17] | Potency [18] | outcome [19] | outcome [20]

CCCC[N+](C)(CCCC)CCCC
inactive: Potency [1] | outcome [2] | max response [3] -1.08% | outcome [4] | outcome [5] | Potency [6] | outcome [7] | Potency [8] | Potency [9] | outcome [10] | Potency [11] | Potency [12] | outcome [13] | outcome [14] | Potency [15] | Potency [16] | outcome [17] | Potency [18] | outcome [19]

CC(=O)N1C[C@H](O)C[C@H]1C(=O)O
inactive: Potency [1] | outcome [2] | max response [3] 6.07% | outcome [4] | outcome [5] | Potency [6] | outcome [7] | Potency [8] | Potency [9] | outcome [10] | Potency [11] | Potency [12] | outcome [13] | outcome [14] | Potency [15] | Potency [16] | outcome [17] | Potency [18] | outcome [19]

CC(C(=O)O)c1cccc(Oc2ccccc2)c1 (configuration not stated)
inactive: Potency [1] | outcome [2] | max response [3] -2.21% | outcome [4] | outcome [5] | Potency [6] | outcome [7] | Potency [8] | Potency [9] | outcome [10] | Potency [11] | Potency [12] | outcome [13] | outcome [14] | Potency [15] | Potency [16] | outcome [17] | Potency [18] | outcome [19] | outcome [20]

CC1=NS(=O)(=O)c2cc(Cl)ccc2N1
inactive: Potency [1] | outcome [2] | max response [3] 2.07% | outcome [4] | outcome [5] | Potency [6] | outcome [7] | Potency [8] | Potency [9] | outcome [10] | Potency [11] | Potency [12] | outcome [13] | outcome [14] | Potency [15] | Potency [16] | outcome [17] | Potency [18] | outcome [19] | outcome [20]

OCCCCCO
inactive: Potency [1] | outcome [2] | max response [3] 4.41% | outcome [4] | outcome [5] | Potency [6] | outcome [7] | Potency [8] | Potency [9] | outcome [10] | Potency [11] | Potency [12] | outcome [13] | outcome [14] | Potency [15] | Potency [16] | outcome [17] | Potency [18] | outcome [19] | outcome [20]

Cc1ccnc(NS(=O)(=O)c2ccc(N)cc2)n1
inactive: Potency [1] | outcome [2] | max response [3] 6.66% | outcome [4] | outcome [5] | Potency [6] | outcome [7] | Potency [8] | Potency [9] | outcome [10] | Potency [11] | Potency [12] | outcome [13] | outcome [14] | Potency [15] | Potency [16] | outcome [17] | Potency [18] | outcome [19] | outcome [20]

COc1ccccc1OCC1CNC(=O)O1 (configuration not stated)
inactive: Potency [1] | outcome [2] | max response [3] 8.57% | outcome [4] | outcome [5] | Potency [6] | outcome [7] | Potency [8] | Potency [9] | outcome [10] | Potency [11] | Potency [12] | outcome [13] | outcome [14] | Potency [15] | Potency [16] | outcome [17] | Potency [18] | outcome [19] | outcome [20]

O=Cc1cccc(Br)c1
inactive: Potency [1] | outcome [2] | max response [3] 4.64% | outcome [4] | outcome [5] | Potency [6] | outcome [7] | Potency [8] | Potency [9] | outcome [10] | Potency [11] | Potency [12] | outcome [13] | outcome [14] | Potency [15] | Potency [16] | outcome [17] | Potency [18] | outcome [19] | outcome [20]

O=C1NC(=O)C2CC=CCC12 (configuration not stated)
inactive: Potency [1] | outcome [2] | max response [3] 11.2% | outcome [4] | outcome [5] | Potency [6] | outcome [7] | Potency [8] | Potency [9] | outcome [10] | Potency [11] | Potency [12] | outcome [13] | outcome [14] | Potency [15] | Potency [16] | outcome [17] | Potency [18] | outcome [19] | outcome [20]

CC(C)CC(C)(N)C#N (configuration not stated)
inactive: Potency [1] | outcome [2] | max response [3] 5.01% | outcome [4] | outcome [5] | Potency [6] | outcome [7] | Potency [8] | Potency [9] | outcome [10] | Potency [11] | Potency [12] | outcome [13] | outcome [14] | Potency [15] | Potency [16] | outcome [17] | Potency [18] | outcome [19] | outcome [20]

CN1CC(=O)N/C1=N/C(=O)Nc1cccc(Cl)c1
inactive: Potency [1] | outcome [2] | max response [3] -14.4% | outcome [4] | outcome [5] | Potency [6] | outcome [7] | Potency [8] | Potency [9] | outcome [10] | Potency [11] | Potency [12] | outcome [13] | outcome [14] | Potency [15] | Potency [16] | outcome [17] | Potency [18] | outcome [19] | outcome [20]

CCCCN(CCC(=O)OCC)C(C)=O
inactive: Potency [1] | outcome [2] | max response [3] 0.53% | outcome [4] | outcome [5] | Potency [6] | outcome [7] | Potency [8] | Potency [9] | outcome [10] | Potency [11] | Potency [12] | outcome [13] | outcome [14] | Potency [15] | Potency [16] | outcome [17] | Potency [18] | outcome [19]
